# Test results from PubChem BioAssay (Tox21).
# Records with an inconclusive call do not appear. A call without a number means that no potency is given here. Unmarked numbers belong to inactive results. The source made the active and inactive calls. Calls come from the whole dose curve; as a rule, active = well fitted cell-killing curve with a large enough effect in the repeat runs; inconclusive = weak or mixed curves, or effect the other way; inactive = flat fitted curve, though single readings scatter.
# Test: cAMP Responsive Elements (CRE) small molecule antagonists, cell-based qHTS assay: qHTS cell viability counter screen (AID 2060913); note: nearly all actives have a fitted effect of over 40% in size
# Details: CRE-bla HEK293T viability, CellTiter-Glo luminescence, 5 h; series mostly up to 92.4 µM
# Text: U.S. Tox21 Program National Center for Advancing Translational Sciences [NCATS] Division of Preclinical Innovation [DPI] U.S. Environmental Protection Agency [EPA] National Institutes of Environmental Health Sciences [NIEHS] National Toxicology Program [NTP] U.S. Food and Drug Administration [FDA] Tox21 Assay Overview: CREB (cyclic-AMP Responsive Element Binding Protein) is a cellular transcription factor. It binds to certain DNA sequences called cAMP Responsive Elements (CRE) and regulates the transcription of the genes. […] This cell line can be used to find agonists/antagonists of the cyclic AMP signaling pathway. The activation of the report gene under culture conditions can be detected by fluorescence intensity. This cell line has been used to screen the Tox21 10K compound library to identify agonists that induce oxidative stress. The cytotoxicity of the Tox21 compound library against the CRE-bla cell line was tested in parallel by measuring the cell viability using CellTiter-Glo assay (Promega, Madison, WI) in the same wells.
# Tox21 Assay Protocol Summary: CRE-bla Hek 293T cells were suspended in assay medium (DMEM containing 10% dialyzed FBS, 0.1 mM NEAA, 1 mM sodium pyruvate and 25 mM HEPES) and dispensed at 2,000 cells/4 uL /well into 1536-well black wall/clear bottom plates using a Multidrop Combi (ThermoFisher Scientific, Waltham, MA) dispenser. After the assay plates were incubated at 37 C/5% CO2 for 18 hrs, 23 nL of compounds dissolved in DMSO, positive controls or DMSO only was transferred to the assay plate by a pintool workstation (Kalypsys, San Diego, CA), followed by addition of 1 uL of 1.25uM NKH477 (0.25 uM as final concentration) in assay medium using a Flying Reagent Dispenser (Aurora Discovery, San Diego, CA). The plates were incubated at 37 C and 5% CO2 for 3 hrs. Then 1 uL of LiveBLAzer B/G FRET substrate (Invitrogen, Carlsbad, CA) was added to each well using Bioraptr Flying Reagent Dispenser (FRD, Aurora Discovery, San Diego, CA). The plates were incubated at room temperature for 2 h, then fluorescence intensities were measured using an Envision plate reader (PerkinElmer, Shelton, CT) at Excitation 405nm, Emission 460nm and 530nm. The % activity was determined from the ratio of 460nm/530nm. For cell viability readout that measures cytotoxicity, 4 uL /well of CellTiter-Glo reagent was added into the assay plates using Bioraptr FRD. After 30 min incubation at room temperature, the luminescence intensity in the assay plates was measured using a ViewLux (PerkinElmer, Shelton, CT) plate reader.
SMILES,Potency,"viability change, negative = cytotoxic"
N[C@@H](Cc1cc(I)c(Oc2ccc(O)c(I)c2)c(I)c1)C(=O)O,inactive,–
CCC(C)(C)C1CCC(=O)CC1,inactive,–
C=Cc1ccc(OC(C)=O)cc1,inactive,–
Nc1cccc(S(=O)(=O)O)c1,inactive,–
N#CCc1ccc(Cl)cc1Cl,inactive,–
O=S(O)O,–,17.7% [at 18.9 µM]
Cc1ccccc1N=O,inactive,–
CCC(Cl)CCC(Cl)C(Cl)CC(Cl)C(Cl)C(Cl)CCl (stereo not given),inactive,–
COc1ccnc2c1CCCCC2S(=O)c1nc2ccccc2[nH]1 (stereo not given),inactive,–
COc1ccc(CCC(C)=O)cc1,inactive,–
O=P(O)(O)OCC(O)CO (stereo not given),inactive,–
O=C1O[C@H]([C@H](O)CO)C(O)=C1O,inactive,–
C[C@@H](O[C@H]1OCCN(Cc2n[nH]c(=O)[nH]2)[C@H]1c1ccc(F)cc1)c1cc(C(F)(F)F)cc(C(F)(F)F)c1,inactive,–
CC(Cc1ccccc1)(NC(=O)CN)c1ccccc1 (stereo not given),inactive,–
O=S(=O)(Cl)c1c(Cl)cccc1Cl,inactive,–
CC1CCC(C(C)(C)S)C(=O)C1 (stereo not given),inactive,–
C#CC(O)C(CC)CCCC (stereo not given),inactive,–
CCC(=O)Oc1ccc2c(c1)CC[C@@H]1[C@@H]2CC[C@@]2(C)[C@H]1C[C@@H](OC(=O)CC)[C@@H]2OC(=O)CC,inactive,–
CC1(C)CCC[C@]2(C)[C@H]3CCO[C@]3(C)CC[C@@H]12,inactive,–
CC(C)CCCCCCCCCCCCCCC(=O)O,inactive,–

SMILES,Potency,"viability change, negative = cytotoxic"
Oc1ccc(O)c2c(O)cccc12,inactive,–
Cc1occc1SSc1ccoc1C,inactive,–
CC(C)NCC(O)COc1cccc2ccccc12 (stereo not given),inactive,–
C=CCOC(=O)COCCC(C)C,inactive,–
c1ccc2c(c1)Cc1ccccc1-2,inactive,–
S=C(NC1CCCCC1)NC1CCCCC1,inactive,–
CC(=O)c1ccc(OCC(=O)N2CCCCC2)cc1,inactive,–
Cc1ccc2ccc3cccc4ccc1c2c34,inactive,–
O=C(O)CN(CCN(CC(=O)O)CC(=O)O)CC(=O)O,–,3.3% [at 3.27 µM]
C/C=C(\C)C(C)=O,inactive,–
CCOC(=O)OC(=O)OCC,inactive,–
CCN(CC)CCOC(=O)C(Cc1cccc2ccccc12)CC1CCCO1 (stereo not given),inactive,–
Cc1cccc(O)c1C,inactive,–
O=CN(CCO)CCO,inactive,–
Cc1sccc1Br,inactive,–
C/C(=C\C(C)CC(C)CC(C)C)C1CC(=O)OC1=O (stereo not given),inactive,–
CCCCCCCCCCCCCCCCOP(=O)([O-])OCC[N+](C)(C)C,inactive,–
Nc1nc2ccccc2[nH]1,inactive,–
CCC(=O)c1cccc(Cl)c1,inactive,–
COc1cc(N)c(Cl)cc1C(=O)NC1CCN(CCCOc2ccc(F)cc2)CC1OC (stereo not given),inactive,–
